Assay results reported in the supplement of paper PMC5407854, “Inhibitor of ppGalNAc-T3-mediated O-glycosylation blocks cancer cell invasiveness and lowers FGF23 levels” (eLife, 2017).
In all, about 1,700 compounds were measured (“T2 sensor activation Q score (MG/GFP ratio z-score vs DMSO controls)”: median about 0.3, highest 2% from about 1.9 on). For the sample, the highest values were picked, then their nearest neighbours and some compounds at random.

System: ppGalNAc-T2 sensor
Experiment: T2 sensor activation Q score (MG/GFP ratio z-score vs DMSO controls) (SD units); higher = more sensor activation (inhibition of ppGalNAc-T2 glycosylation)
Conditions: HEK293 sensor cells; 10 µM; 6 h
Experimental: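 Cells were treated with compound at 10 uM for 6 h, then MG/GFP ratio was read by flow cytometry (10,000 cells per well, duplicate wells). Q = (R - R_neg)/SD_neg relative to DMSO vehicle controls; the signal rises when the glycosyltransferase is inhibited.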

Structure (SMILES)	T2 sensor activation Q score
Cc1nccnc1Sc1ccccc1	-0.2
C#CC1(N2CCCCC2)CCCCC1	0.8
CCOC(=O)/C=C/c1nc(C(=O)OCC)c(C)c(=O)[nH]1	-0.1
O=C(Nc1ccc(Nc2ccccc2)cc1)Nc1ccccc1Cl	-1.35
CCOC(=O)CCCN(c1[nH]c(C)c(C)c1C#N)S(=O)(=O)c1ccc(C)cc1	1.05
CC(=NNC(N)=O)c1ccc(Cl)c(-n2cccc2)c1	0.6
Cc1csc(NC(=O)c2ccc(C(=O)Nc3nc(C)cs3)cc2)n1	0.5
COC(=O)c1cc2c(n1S(=O)(=O)c1ccc(C)cc1)C(=O)C(=O)c1[nH]cc(C(=O)OCc3ccccc3)c1-2	2
C(=C\CSc1ccccn1)/CSc1ccccn1	-0.6
C=C(C)C(=O)Oc1ccc(N=Nc2ccc(C)cc2)ccc1=O	1.1
CN(C)c1nc(Cl)nc2c1nc(Cl)n2C1CCCCO1 (configuration not stated)	1.4
C#CCSc1n[nH]c(-c2ccco2)n1	1.7
Cc1nnc(-n2cccc2)s1	1.4
CC(C)C[C@H](NC(=O)[C@H](CCc1ccccc1)NC(=O)CN1CCOCC1)C(=O)N[C@@H](Cc1ccccc1)C(=O)N[C@@H](CC(C)C)C(=O)[C@@]1(C)CO1	-1.65
Cc1cccc2cc3cccc(C)c3nc12	0.3
FC(F)(F)c1cccc(OCC2CNC(=S)O2)c1 (configuration not stated)	0.65
O=[N+]([O-])c1c(N2CCN(CCO)CC2)nc2ccccn12	0.7
Cn1c(=O)c2[nH]c(N3CCCCC3)nc2n(C)c1=O	2.15
O=C(Nc1ccc(C2=NCCCN2)cc1)Nc1ccc(C2=NCCCN2)cc1	-0.6
COc1ccc(Nc2cc(Cl)ccc2C(=O)O)cn1	2.25
CCOC(=O)C(=O)C1C(=O)Nc2ccccc21 (configuration not stated)	1.15

Structure (SMILES)	T2 sensor activation Q score
Oc1ccc2ccccc2c1N=Nc1nccs1	0.9
CCC1=C[C@@H]2CN(C1)Cc1c([nH]c3ccccc13)[C@@](C(=O)OC)(c1cc3c(cc1OC)N(C)[C@H]1[C@@](O)(C(=O)OC)[C@H](OC(C)=O)[C@]4(CC)C=CCN5CC[C@]31[C@@H]54)C2	1.1
c1ccc2[nH]c(-c3ccncc3)nc2c1	-1.1
Cn1ncc2c(Nc3ccc([N+](=O)[O-])cc3)nc(Cl)nc21	-0.5
CS/C(=C\c1ccc(C(=O)c2ccc(C)cc2)n1C)[S+](C)[O-] (configuration not stated)	5.35
Cn1c(=O)c2c(nc(N3CCCCC3)n2C)n(C)c1=O	-0.7
Cc1c(Cl)cccc1Nc1ncccc1C(=O)OCC(O)CO (configuration not stated)	-0.65
CCOP(=O)(OCC)/C(C#N)=C/c1ccc([N+](=O)[O-])cc1	2.3
OC[C@@H]1CCC[C@H](n2cnc3c(=S)nc[nH]c32)O1	0.75
Nc1nc(SCc2ccccn2)c2ncn(C3OC(CO)C(O)C3O)c2n1 (configuration not stated)	-0.15
COc1ccccc1NC(=O)Oc1cccc(OC(=O)c2ccccc2)c1	0.2
c1ccc(NN(Cc2ccncc2)c2ccccc2)cc1	0.95
CN(C)C=Nc1ccc(Cl)c(Cl)c1	-1.85
O=CN/C=C\c1cc(O)ccc1O	-0.3
Oc1ccc(-c2nc3ccccc3s2)c(O)c1	0.2
COc1ccccc1/C=C(\C#N)C(=O)O	1.4
Nc1nc(N)c2c(ccc3nccc32)[nH]1	1.3
Cc1ccc(S(=O)(=O)NNC(=O)C23CCC(CC2)C3)cc1	1.95
O=c1ccc(Cl)n[nH]1	1.45
Nc1o[nH]c(=O)c1C1CCCCC1	-0.8
COC(=O)c1c(-c2ccccc2)[nH]c(-c2nccc3ccccc23)c1C(=O)OC	-0.35

Structure (SMILES)	T2 sensor activation Q score
C(COC1CC2CC1C1C2CC2OC21)OC1CC2CC1C1C2CC2OC21 (configuration not stated)	0.15
Cc1ccc(C#CC(C)(O)C(C)(C)C)cn1 (configuration not stated)	-0.05
CC1=NCC(C)c2ccccc21 (configuration not stated)	3.25
Cc1cc2cc3c(=O)[nH]c(=O)[nH]c3nc2cc1C	-0.35
c1ccc(-c2nc3ccccc3s2)nc1	0.6
O=C(Oc1ccccc1)N(c1ccccc1)c1ccccc1	0.35
Nc1ccc(C(=O)Nc2cccc(N)c2)cc1	-0.5
CCCCN1C(=O)CC2CCOC21C (configuration not stated)	-0.45
CCN1CCCC(Sc2nc3c([nH]2)c(=S)n(C)c(=O)n3C)C1 (configuration not stated)	0.45
O=c1[nH]cc(Cl)cc1Cl	0.5
O=C1c2ccccc2C(=Cc2cccnc2)c2ccccc21	0.2
CC1=CN2C(c3cccc([N+](=O)[O-])c3)=NON(c3ccc(C)cn3)C2C=C1 (configuration not stated)	0.85
CCn1c(=O)n(C)c2c(=O)n(C)c(=O)n(C)c21	-1.1
N#CC(c1ccccc1)C(C/C(=N\O)c1ccccc1)c1ccccc1 (configuration not stated)	-0.8
O=S1(=O)CCC(N(N=Cc2ccco2)c2ccccc2)C1 (configuration not stated)	-0.2
CC(=O)c1c(O)c(C)c(O)c2c1OC1=CC(=O)/C(=C(/C)N)C(=O)C12C (configuration not stated)	-1.2
CCCCCC(=O)N1CCCCC1	-1.85
O=C1c2cccc(Sc3ccccc3)c2C(=O)c2c(Sc3ccccc3)cccc21	-0.5
CSc1ncc2[nH]c(C(O)c3ccccc3)nc2n1 (configuration not stated)	-0.45
Nc1ccc(SCc2nc3cccc4c3n2CCC4)cc1	0.35
